The values below come from ChEMBL document CHEMBL2218924, “A broad activity screen in support of a chemogenomic map for kinase signalling research and drug discovery” (Biochem J, 2013).

In experiment [1] the target is T1, Tyrosine-protein kinase receptor TYRO3 (Homo sapiens) (UniProt Q06418).
T1 sequence (whole entry): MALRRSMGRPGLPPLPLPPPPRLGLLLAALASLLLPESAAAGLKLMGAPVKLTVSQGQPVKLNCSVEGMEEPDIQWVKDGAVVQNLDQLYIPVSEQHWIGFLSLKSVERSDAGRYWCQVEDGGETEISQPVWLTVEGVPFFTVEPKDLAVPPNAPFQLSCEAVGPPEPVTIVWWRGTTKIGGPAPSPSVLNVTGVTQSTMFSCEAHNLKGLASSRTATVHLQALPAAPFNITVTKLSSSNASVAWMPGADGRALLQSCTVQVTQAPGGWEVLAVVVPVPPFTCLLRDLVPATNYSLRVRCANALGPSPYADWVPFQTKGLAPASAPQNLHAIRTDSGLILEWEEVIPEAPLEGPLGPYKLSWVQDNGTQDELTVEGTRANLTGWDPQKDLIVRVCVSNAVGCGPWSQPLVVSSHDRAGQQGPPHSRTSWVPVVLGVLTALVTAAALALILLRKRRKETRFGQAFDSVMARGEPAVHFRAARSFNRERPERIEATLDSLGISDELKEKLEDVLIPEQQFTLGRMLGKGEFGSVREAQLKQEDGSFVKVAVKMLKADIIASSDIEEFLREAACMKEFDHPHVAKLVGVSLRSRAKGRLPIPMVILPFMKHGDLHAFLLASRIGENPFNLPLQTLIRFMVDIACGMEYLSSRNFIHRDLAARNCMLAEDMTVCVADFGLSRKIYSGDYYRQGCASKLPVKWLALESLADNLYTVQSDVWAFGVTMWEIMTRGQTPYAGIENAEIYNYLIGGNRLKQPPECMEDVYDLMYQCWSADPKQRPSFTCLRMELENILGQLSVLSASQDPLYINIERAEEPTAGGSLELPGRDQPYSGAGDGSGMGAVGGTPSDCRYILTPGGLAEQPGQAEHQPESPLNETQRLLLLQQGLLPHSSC
As to conditions: at 1 µM.

Experiment [2] addresses T1, Tyrosine-protein kinase receptor TYRO3 (Homo sapiens). As to conditions: at 10 µM.
Experiment [3] deals with Ribosomal protein S6 kinase alpha-1 (Homo sapiens) (UniProt Q15418). To be noted: at 10 µM.
Ribosomal protein S6 kinase alpha-1 (Homo sapiens), sequence (Q15418 whole entry): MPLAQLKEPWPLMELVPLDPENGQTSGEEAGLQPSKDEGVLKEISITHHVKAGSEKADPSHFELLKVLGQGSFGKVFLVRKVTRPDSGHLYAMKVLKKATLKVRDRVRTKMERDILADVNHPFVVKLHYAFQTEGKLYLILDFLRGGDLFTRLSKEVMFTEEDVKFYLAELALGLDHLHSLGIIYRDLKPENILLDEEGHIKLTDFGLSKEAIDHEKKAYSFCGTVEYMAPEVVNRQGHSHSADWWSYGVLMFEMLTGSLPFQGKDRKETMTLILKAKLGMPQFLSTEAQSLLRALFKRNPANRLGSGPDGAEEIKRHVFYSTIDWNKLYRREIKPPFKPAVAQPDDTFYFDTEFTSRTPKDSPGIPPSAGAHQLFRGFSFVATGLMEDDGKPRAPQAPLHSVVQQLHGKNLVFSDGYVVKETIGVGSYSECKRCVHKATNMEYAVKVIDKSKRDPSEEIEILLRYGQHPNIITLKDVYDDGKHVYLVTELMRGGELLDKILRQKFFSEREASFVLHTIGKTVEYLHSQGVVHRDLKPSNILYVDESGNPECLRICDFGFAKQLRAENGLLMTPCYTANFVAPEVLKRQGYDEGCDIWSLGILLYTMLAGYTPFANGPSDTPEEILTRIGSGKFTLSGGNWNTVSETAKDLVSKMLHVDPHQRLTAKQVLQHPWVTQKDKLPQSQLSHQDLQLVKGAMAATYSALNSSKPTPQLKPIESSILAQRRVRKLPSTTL
The target in experiment [4] is Ribosomal protein S6 kinase alpha-3 (Homo sapiens) (UniProt P51812). To be noted: at 1 µM.
Ribosomal protein S6 kinase alpha-3 (Homo sapiens), sequence (P51812 whole entry): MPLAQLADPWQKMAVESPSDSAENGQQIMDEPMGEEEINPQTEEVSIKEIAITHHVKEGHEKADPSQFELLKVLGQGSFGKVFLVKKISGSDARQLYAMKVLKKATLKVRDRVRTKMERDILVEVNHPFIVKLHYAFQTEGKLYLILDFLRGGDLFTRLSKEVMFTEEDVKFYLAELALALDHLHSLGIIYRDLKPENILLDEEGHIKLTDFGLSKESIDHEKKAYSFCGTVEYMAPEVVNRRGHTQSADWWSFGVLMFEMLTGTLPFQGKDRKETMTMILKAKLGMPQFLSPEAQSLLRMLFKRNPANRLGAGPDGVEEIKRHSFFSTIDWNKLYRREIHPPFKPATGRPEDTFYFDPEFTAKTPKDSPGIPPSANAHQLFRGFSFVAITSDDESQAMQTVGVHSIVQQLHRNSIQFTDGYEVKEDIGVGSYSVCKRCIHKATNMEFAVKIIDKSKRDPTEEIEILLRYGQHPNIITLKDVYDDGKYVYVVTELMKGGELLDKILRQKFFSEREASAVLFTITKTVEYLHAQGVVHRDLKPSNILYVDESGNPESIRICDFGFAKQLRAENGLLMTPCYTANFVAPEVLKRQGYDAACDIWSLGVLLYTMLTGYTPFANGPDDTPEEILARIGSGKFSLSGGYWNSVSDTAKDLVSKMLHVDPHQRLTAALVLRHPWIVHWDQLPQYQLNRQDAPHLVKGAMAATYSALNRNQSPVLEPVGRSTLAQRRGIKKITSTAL
For experiment [5] the target is unchanged. To be noted: at 10 µM.
Experiment [6] deals with Ribosomal protein S6 kinase alpha-2 (Homo sapiens) (UniProt Q15349). As to conditions: at 10 µM.
Ribosomal protein S6 kinase alpha-2 (Homo sapiens), sequence (Q15349 whole entry): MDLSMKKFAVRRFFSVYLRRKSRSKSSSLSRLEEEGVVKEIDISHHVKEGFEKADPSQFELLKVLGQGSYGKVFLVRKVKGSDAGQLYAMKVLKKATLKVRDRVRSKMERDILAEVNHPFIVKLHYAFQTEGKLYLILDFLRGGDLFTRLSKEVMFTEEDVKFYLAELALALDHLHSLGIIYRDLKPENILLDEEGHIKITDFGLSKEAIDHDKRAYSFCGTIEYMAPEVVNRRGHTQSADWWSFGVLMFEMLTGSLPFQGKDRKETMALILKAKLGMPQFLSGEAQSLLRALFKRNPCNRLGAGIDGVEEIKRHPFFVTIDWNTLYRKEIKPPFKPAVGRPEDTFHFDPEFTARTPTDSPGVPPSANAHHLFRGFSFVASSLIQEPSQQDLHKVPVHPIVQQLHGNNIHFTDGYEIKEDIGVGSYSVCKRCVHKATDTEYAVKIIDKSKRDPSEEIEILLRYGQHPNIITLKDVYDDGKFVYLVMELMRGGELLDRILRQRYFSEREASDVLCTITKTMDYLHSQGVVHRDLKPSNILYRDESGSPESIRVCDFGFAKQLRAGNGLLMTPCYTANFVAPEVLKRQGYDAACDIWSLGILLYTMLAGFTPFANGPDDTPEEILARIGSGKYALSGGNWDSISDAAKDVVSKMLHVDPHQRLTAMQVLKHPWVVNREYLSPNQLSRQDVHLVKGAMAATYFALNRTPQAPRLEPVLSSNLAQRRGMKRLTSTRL
Experiment [7] addresses Ribosomal protein S6 kinase alpha-6 (Homo sapiens) (UniProt Q9UK32). As to conditions: at 1 µM.
The target is the same in experiment [8]. To be noted: at 10 µM.
Experiment [9] concerns the target T2, Serine/threonine-protein kinase Sgk1 (Homo sapiens) (UniProt O00141).
T2 sequence (whole entry): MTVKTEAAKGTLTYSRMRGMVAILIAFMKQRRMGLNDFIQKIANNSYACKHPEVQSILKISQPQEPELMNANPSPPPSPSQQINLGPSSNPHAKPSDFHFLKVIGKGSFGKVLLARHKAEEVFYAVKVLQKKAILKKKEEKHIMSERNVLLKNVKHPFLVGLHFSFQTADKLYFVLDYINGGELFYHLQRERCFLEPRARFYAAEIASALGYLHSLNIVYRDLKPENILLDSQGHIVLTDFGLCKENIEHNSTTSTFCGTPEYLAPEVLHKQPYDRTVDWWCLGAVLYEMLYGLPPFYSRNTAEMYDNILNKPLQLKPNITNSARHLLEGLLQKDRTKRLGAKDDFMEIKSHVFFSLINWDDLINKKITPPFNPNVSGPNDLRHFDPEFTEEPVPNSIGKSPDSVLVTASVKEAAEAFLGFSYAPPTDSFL
As to conditions: at 10 µM.

Experiment [10] deals with Ribosomal protein S6 kinase alpha-1 (Homo sapiens) (UniProt Q15418). To be noted: at 1 µM.
Experiment [11] has as its target Ribosomal protein S6 kinase alpha-2 (Homo sapiens) (UniProt Q15349). To be noted: at 1 µM.
Experiment [12] deals with Mitogen-activated protein kinase 14 (Homo sapiens) (UniProt Q16539). As to conditions: at 1 µM.
Mitogen-activated protein kinase 14 (Homo sapiens), sequence (Q16539 whole entry): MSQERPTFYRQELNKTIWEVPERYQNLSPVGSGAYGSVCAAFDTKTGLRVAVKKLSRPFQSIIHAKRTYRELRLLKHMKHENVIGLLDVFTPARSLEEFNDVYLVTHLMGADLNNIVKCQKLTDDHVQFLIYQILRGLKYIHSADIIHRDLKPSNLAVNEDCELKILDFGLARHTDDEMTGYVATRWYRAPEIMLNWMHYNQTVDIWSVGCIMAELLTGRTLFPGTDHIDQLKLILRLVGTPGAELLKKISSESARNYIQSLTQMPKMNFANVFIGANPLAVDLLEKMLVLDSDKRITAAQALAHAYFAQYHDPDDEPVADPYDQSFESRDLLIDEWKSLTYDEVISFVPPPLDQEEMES
Experiment [13] has the same target. As to conditions: at 10 µM.
Experiment [14] deals with Mitogen-activated protein kinase 11 (Homo sapiens) (UniProt Q15759). As to conditions: at 1 µM.
Mitogen-activated protein kinase 11 (Homo sapiens), sequence (Q15759 whole entry): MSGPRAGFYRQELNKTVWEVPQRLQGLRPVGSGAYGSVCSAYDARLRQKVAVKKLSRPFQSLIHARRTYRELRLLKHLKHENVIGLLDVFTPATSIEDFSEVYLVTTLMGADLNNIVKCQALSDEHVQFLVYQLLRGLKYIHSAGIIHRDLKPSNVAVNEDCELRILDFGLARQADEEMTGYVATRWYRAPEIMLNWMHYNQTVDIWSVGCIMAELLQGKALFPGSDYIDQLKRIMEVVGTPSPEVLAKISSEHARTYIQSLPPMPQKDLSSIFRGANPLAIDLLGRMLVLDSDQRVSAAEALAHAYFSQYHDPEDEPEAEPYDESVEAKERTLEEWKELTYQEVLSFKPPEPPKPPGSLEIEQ
Experiment [15] has the same target. To be noted: at 10 µM.
The target of experiment [16] is T3, Mitogen-activated protein kinase 12 (Homo sapiens) (UniProt P53778).
T3 sequence (whole entry): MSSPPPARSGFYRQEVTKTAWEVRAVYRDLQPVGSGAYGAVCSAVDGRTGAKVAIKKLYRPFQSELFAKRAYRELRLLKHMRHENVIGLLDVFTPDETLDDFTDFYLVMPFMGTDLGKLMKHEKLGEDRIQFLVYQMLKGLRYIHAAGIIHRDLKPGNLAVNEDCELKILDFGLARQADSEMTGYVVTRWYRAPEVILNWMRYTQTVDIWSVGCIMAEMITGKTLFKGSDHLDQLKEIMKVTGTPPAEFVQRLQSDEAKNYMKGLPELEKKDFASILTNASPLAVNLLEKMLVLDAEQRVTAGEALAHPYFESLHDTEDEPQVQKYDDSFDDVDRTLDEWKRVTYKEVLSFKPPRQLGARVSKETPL
To be noted: at 1 µM.

The target in experiment [17] is T3, Mitogen-activated protein kinase 12 (Homo sapiens). To be noted: at 10 µM.
The target of experiment [18] is T4, Mitogen-activated protein kinase 13 (Homo sapiens) (UniProt O15264).
T4 sequence (whole entry): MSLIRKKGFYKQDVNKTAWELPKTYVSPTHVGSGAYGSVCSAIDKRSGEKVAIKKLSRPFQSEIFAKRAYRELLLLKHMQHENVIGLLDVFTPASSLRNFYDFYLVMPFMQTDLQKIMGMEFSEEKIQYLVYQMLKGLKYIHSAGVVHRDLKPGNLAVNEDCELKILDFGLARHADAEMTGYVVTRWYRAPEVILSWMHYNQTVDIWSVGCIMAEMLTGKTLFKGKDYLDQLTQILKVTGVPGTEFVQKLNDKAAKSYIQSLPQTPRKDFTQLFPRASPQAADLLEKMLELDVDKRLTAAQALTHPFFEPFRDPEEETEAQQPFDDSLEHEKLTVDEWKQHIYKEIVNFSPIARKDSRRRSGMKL
To be noted: at 10 µM.

Experiment [19] concerns the target T2, Serine/threonine-protein kinase Sgk1 (Homo sapiens). To be noted: at 1 µM.
For experiment [20], the target named is T4, Mitogen-activated protein kinase 13 (Homo sapiens). To be noted: at 1 µM.

Structures are written as SMILES.

Ribosomal protein S6 kinase alpha-6 (Homo sapiens), sequence (Q9UK32 whole entry): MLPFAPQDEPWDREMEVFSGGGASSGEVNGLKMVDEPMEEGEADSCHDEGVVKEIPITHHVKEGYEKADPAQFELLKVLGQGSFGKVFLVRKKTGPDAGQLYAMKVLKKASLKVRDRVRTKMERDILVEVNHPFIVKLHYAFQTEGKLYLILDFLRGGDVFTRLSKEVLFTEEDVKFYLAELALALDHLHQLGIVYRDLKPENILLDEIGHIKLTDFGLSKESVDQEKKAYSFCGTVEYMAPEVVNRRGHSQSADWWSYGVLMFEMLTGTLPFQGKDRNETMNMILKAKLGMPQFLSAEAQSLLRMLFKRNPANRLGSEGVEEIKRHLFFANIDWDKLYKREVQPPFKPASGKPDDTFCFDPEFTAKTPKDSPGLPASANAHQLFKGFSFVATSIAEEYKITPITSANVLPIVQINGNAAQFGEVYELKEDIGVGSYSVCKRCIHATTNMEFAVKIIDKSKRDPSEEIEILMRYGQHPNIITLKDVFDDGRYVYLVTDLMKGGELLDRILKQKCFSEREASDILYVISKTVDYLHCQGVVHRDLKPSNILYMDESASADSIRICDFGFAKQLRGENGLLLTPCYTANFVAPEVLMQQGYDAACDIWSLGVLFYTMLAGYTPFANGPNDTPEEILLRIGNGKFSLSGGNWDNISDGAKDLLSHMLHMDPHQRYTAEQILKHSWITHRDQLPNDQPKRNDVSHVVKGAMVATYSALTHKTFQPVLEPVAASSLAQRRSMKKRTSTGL

For the molecule `c1cc(-c2cnn3cc(-c4ccc(OCCN5CCCCC5)cc4)cnc23)ccn1`, the residual activity in experiment [1] is 104%; in experiment [2] it was 67%; in experiment [3], 74%; in experiment [4], 46%; in experiment [5], 28%; in [6] it was 50%. Moreover, the values for the residual activity in experiment [7], in experiment [8] and in [9] were 68%, 63% and 66%, respectively.
On to `O=c1[nH]c2ccccc2n1C1CCN(Cc2ccc(-c3nc4cc5[nH]cnc5cc4nc3-c3ccccc3)cc2)CC1`, for which the residual activity in [1] worked out at 91%; in experiment [2] it was 91%; in experiment [10], 117%; in [3] it was 84%; in experiment [4], 68%; in experiment [5], 35%. The residual activity in experiment [11] was 108%; in [6] it was 93%; in experiment [7], 106%; in [8], 109%; in experiment [12], 75%; in experiment [13] it was 113%. In addition, the residual activity in experiment [14] was 100%; in experiment [15], 103%; in experiment [16] it was 108%; in experiment [17] it was 82%; in [18], 91%; in experiment [19], 106%. Besides, in experiment [9], the residual activity was 68%.
Consider `N/C(=N\[N+](=O)[O-])N/N=C\c1ccc(-c2cccc([N+](=O)[O-])c2)o1`, for which the residual activity is 43% in [4]; 52% in experiment [5]; 93% in experiment [7]; 96% in experiment [8]; 81% in experiment [12]; 91% in experiment [13].
Regarding `CC(C)(C)n1nc(Cc2cccc3ccccc23)c2c(N)ncnc21`, the residual activity in [16] stood at 100%; in experiment [17], 98%.
For the molecule `N#C/C(=C(\N)Sc1ccc(N)cc1)c1ccccc1C(F)(F)F`, the residual activity in experiment [16] was 104%; in experiment [17], 105%.
With `O=C1c2ccccc2-c2nc3nnnn3nc21`, the residual activity was 106% in experiment [1]; 114% in [2]; 109% in experiment [10]; 103% in [3]; 67% in experiment [4]; 53% in [5]. In addition, the residual activity in [11] amounted to 120%; in experiment [6], 106%; in experiment [12] it was 111%; in experiment [13], 112%; in experiment [14] it was 102%; in experiment [15], 104%. In addition, the residual activity was determined as 130% in experiment [16]; 117% in experiment [17]; 119% in experiment [20]; 101% in experiment [18]; 146% in experiment [19]; 71% in [9].
Turning to `CCc1nc(-c2ccc(OC)cc2)[nH]c1-c1ccncc1`, the residual activity in [1] amounted to 107%; in experiment [2], 108%; in experiment [10] it was 105%; in [3], 104%; in experiment [4], 52%; in experiment [5], 55%. Besides, the residual activity in experiment [14] turned out to be 56%; in [15] it was 72%; in experiment [16], 108%; in experiment [17] it was 104%.
Consider `O=C1Nc2ccc3ncsc3c2/C1=C/c1c[nH]cn1`, for which the residual activity was determined as 56% in experiment [1]; 45% in experiment [2]; 28% in experiment [10]; 4% in experiment [3]; 18% in experiment [4]; 1% in [5]. For the same molecule, the residual activity in experiment [11] is 5%; in experiment [6] it was -1%; in experiment [7] it was 14%; in [8], 2%; in [12], 80%; in experiment [13] it was 74%. Further, the residual activity in experiment [14] came to 71%; in experiment [15], 35%; in experiment [16] it was 50%; in [17], 16%; in experiment [20], 62%; in experiment [18], 24%. Besides, the results for the residual activity in experiment [19] and in [9] were 31% and 7%, respectively.
